A short description of assay [1]: NCI Yeast Anticancer Drug Screen. Data for the rad50 strain (AID 155).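 Further: 0% = growth of vehicle-only cultures of the same strain.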 The conditions noted are these: S. cerevisiae rad50 strain growth inhibition, hits give high values. In a few lines:
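DNA repair mutant yeast, compound exposure, growth read-out; inhibition is taken relative to vehicle.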

A short description of assay [2]: NCI Yeast Anticancer Drug Screen. Data for the mec2-1 strain (AID 157). The conditions noted are these: S. cerevisiae mec2-1 strain, hits give high values. In a few lines: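 Yeast mec2-1 mutant treated with compound. Readout: growth inhibition vs vehicle controls.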
Assay [3] can be described thus: NCI Yeast Anticancer Drug Screen. Data for the sgs1 mgt1 strain (AID 161).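 Further: 0% = growth of cultures given vehicle only.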 The conditions noted are these: S. cerevisiae sgs1 mgt1 strain, hits give high values. In outline:
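Read-out: growth inhibition vs vehicle controls. Cells: mutant yeast strain deficient in DNA damage repair.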

The nature of assay [4]: NCI Yeast Anticancer Drug Screen. Data for the cln2 rad14 strain (AID 165).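 Further: 0% = growth equal to vehicle treated cultures.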 The conditions noted are these: S. cerevisiae cln2 rad14 strain, hits give high values. In outline:
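cln2 rad14 yeast strain; compound exposure; growth inhibition read vs vehicle controls.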

Assay [5] in a line: NCI Yeast Anticancer Drug Screen. Data for the bub3 strain (AID 167). The conditions noted are these: S. cerevisiae bub3 mutant strain, hits give high values. In a few lines:
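In this screen, a yeast mutant lacking normal mitotic checkpoint function is challenged with compound. Relative growth versus vehicle gives the inhibition value.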

Assay [6] in a line: NCI Yeast Anticancer Drug Screen. Data for the mlh1 rad18 strain (AID 175). The conditions noted are these: S. cerevisiae mlh1 rad18 strain growth inhibition, hits give high values. In outline: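 Yeast w/ defined DNA-repair lesions; compound exposure; growth vs vehicle controls → % inhibition.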
Where [7] appears, read: at 5.0 µM (retest, dose inferred, filed as 0.5).
[8] abbreviates: at 50.0 µM (retest, dose inferred, filed as 5.0).

The panel holds about 79,000 compounds, 15% with a hit somewhere; the sample as a whole holds those more often. Unmarked numbers belong to inactive results. Active and inactive are the calls of the source. No stated cut-off is given here; in the data, active means growth inhibition above about 70%; inactive means the rest.

On to `O=C(OCC1OC(c2nn[nH]n2)C(OC(=O)c2ccccc2)C1OC(=O)c1ccccc1)c1ccccc1` (configuration not stated), for which the growth inhibition was 17% in assay [1] (setting [7]); 61% in assay [1] (setting [8]); 19% in assay [1] (at 50.0 µM); 4% in assay [2] (setting [7]); 56% in assay [2] (setting [8]); 30.4% in assay [2] (at 50.0 µM). Besides, the growth inhibition in assay [3] (setting [7]) is 19%; in assay [3] (setting [8]), 80% (active); in assay [3] (at 50.0 µM) it was 43.8%; in assay [4] (setting [7]), 25%; in assay [4] (setting [8]), 70% (active); in assay [4] (at 50.0 µM), 45.9%. In addition, the growth inhibition in assay [5] (setting [7]) is 17%; in assay [5] (setting [8]) it was 80% (active); in assay [5] (at 50.0 µM), 66%; in assay [6] (setting [7]), 36%; in assay [6] (setting [8]), 66%; in assay [6] (at 50.0 µM), -33.6%.

Regarding `COC(=O)c1cc(-c2ccccc2)[nH]c(=O)c1C#N`, the growth inhibition in assay [1] (setting [7]) was -8%; in assay [1] (setting [8]) it was -32%; in assay [1] (at 50.0 µM), 44.5%; in assay [2] (setting [7]), -18%; in assay [2] (setting [8]), -15%; in assay [2] (at 50.0 µM), 5.25%. Moreover, the growth inhibition in assay [3] (setting [7]) was -5%; in assay [3] (setting [8]) it was -16%; in assay [3] (at 50.0 µM), 75.8% (active); in assay [4] (setting [7]), -36%; in assay [4] (setting [8]) it was -21%; in assay [4] (at 50.0 µM) it was 22.6%. Further, the growth inhibition in assay [5] (setting [7]) is -24%; in assay [5] (setting [8]) it was -23%; in assay [5] (at 50.0 µM), -24.7%; in assay [6] (setting [7]) it was 0%; in assay [6] (setting [8]), -21%; in assay [6] (at 50.0 µM) it was 52%.

As for `C[N+](C)=c1ccc2nc3c(cc(NCCCNc4cc5oc6cc(=[N+](C)C)ccc-6nc5c5ccccc45)c4ccccc43)oc-2c1`, the growth inhibition was -28% in assay [1] (setting [7]); 79% (active) in assay [1] (setting [8]); 75.8% (active) in assay [1] (at 50.0 µM); -7% in assay [2] (setting [7]); 80% (active) in assay [2] (setting [8]); 51% in assay [2] (at 50.0 µM). The growth inhibition in assay [3] (setting [7]) was -15%; in assay [3] (setting [8]), 70% (active); in assay [3] (at 50.0 µM) it was 67.5%; in assay [4] (setting [7]), -29%; in assay [4] (setting [8]), 53%; in assay [4] (at 50.0 µM) it was 39.5%. In addition, the growth inhibition in assay [5] (setting [7]) is -18%; in assay [5] (setting [8]) it was 72% (active); in assay [5] (at 50.0 µM), 64%; in assay [6] (setting [7]), -15%; in assay [6] (setting [8]), 74% (active); in assay [6] (at 50.0 µM), 65.1%.

For the compound `COc1cccc(CC2N(S(=O)(=O)c3ccc(C)cc3)CCC23C(=O)Nc2ccccc23)c1OC` (configuration not stated), the growth inhibition in assay [1] (setting [7]) was 10%; in assay [1] (setting [8]) it was 94% (active); in assay [1] (at 50.0 µM) it was 91.8% (active); in assay [2] (setting [7]), 2%; in assay [2] (setting [8]), 96% (active); in assay [2] (at 50.0 µM) it was 69.4%. The growth inhibition in assay [3] (setting [7]) was 10%; in assay [3] (setting [8]), 96% (active); in assay [3] (at 50.0 µM) it was 82.2% (active); in assay [4] (setting [7]), -3%; in assay [4] (setting [8]), 93% (active); in assay [4] (at 50.0 µM), 39%. In addition, the growth inhibition in assay [5] (setting [7]) was -3%; in assay [5] (setting [8]), 96% (active); in assay [5] (at 50.0 µM), 80.7% (active); in assay [6] (setting [7]) it was 3%; in assay [6] (setting [8]), 96% (active); in assay [6] (at 50.0 µM), 92.2% (active).

`NC1CCCCC1N.O=S(=O)([O-])CCCN1CCN(CCO)CC1.O=S(=O)([O-])CCCN1CCN(CCO)CC1.[Pt+4]`: the growth inhibition was 8% in assay [1] (setting [7]); 98% (active) in assay [1] (setting [8]); -8.45% in assay [1] (at 50.0 µM); 8% in assay [2] (setting [7]); 99% (active) in assay [2] (setting [8]); -9.95% in assay [2] (at 50.0 µM). The growth inhibition was 12% in assay [3] (setting [7]); 98% (active) in assay [3] (setting [8]); 23.1% in assay [3] (at 50.0 µM); 44% in assay [4] (setting [7]); 66% in assay [4] (setting [8]); -15.8% in assay [4] (at 50.0 µM). Besides, the growth inhibition in assay [5] (setting [7]) was -24%; in assay [5] (setting [8]) it was 97% (active); in assay [5] (at 50.0 µM), -2.7%; in assay [6] (setting [7]) it was 16%; in assay [6] (setting [8]), 98% (active); in assay [6] (at 50.0 µM), 24.4%.

In the case of `O=c1c(S(=O)(=O)Oc2ccccc2)coc2cc(F)ccc12`, the growth inhibition in assay [1] (setting [7]) is 99% (active); in assay [1] (setting [8]), 100% (active); in assay [1] (at 50.0 µM), 81.7% (active); in assay [2] (setting [7]), 99% (active); in assay [2] (setting [8]) it was 100% (active); in assay [2] (at 50.0 µM), 86.7% (active). In addition, the growth inhibition in assay [3] (setting [7]) is 99% (active); in assay [3] (setting [8]) it was 100% (active); in assay [3] (at 50.0 µM), 90.2% (active); in assay [4] (setting [7]) it was 99% (active); in assay [4] (setting [8]), 100% (active); in assay [4] (at 50.0 µM), 91.5% (active). The growth inhibition in assay [5] (setting [7]) is 99% (active); in assay [5] (setting [8]) it was 100% (active); in assay [5] (at 50.0 µM), 91% (active); in assay [6] (setting [7]) it was 99% (active); in assay [6] (setting [8]), 100% (active); in assay [6] (at 50.0 µM) it was 93.1% (active).

On to `CCOC(=O)CNC(=O)Sc1ccc(C(C)(C)C)cc1C`, for which the growth inhibition is 17% in assay [1] (setting [7]); 32% in assay [1] (setting [8]); 0.05% in assay [1] (at 50.0 µM); 22% in assay [2] (setting [7]); 74% (active) in assay [2] (setting [8]); 19.8% in assay [2] (at 50.0 µM). Besides, the growth inhibition in assay [3] (setting [7]) is 17%; in assay [3] (setting [8]), 60%; in assay [3] (at 50.0 µM), 82% (active); in assay [4] (setting [7]), 19%; in assay [4] (setting [8]), 84% (active); in assay [4] (at 50.0 µM) it was 75.7% (active). Also, the growth inhibition in assay [5] (setting [7]) is 14%; in assay [5] (setting [8]) it was 92% (active); in assay [5] (at 50.0 µM), 69.7%; in assay [6] (setting [7]) it was 29%; in assay [6] (setting [8]) it was 50%; in assay [6] (at 50.0 µM) it was 26.7%.

As for `CCC/C(=N\NC(=S)N1CCCCCC1)c1ccccn1`, the growth inhibition in assay [1] (setting [7]) is 69%; in assay [1] (setting [8]) it was 97% (active); in assay [1] (at 50.0 µM), 90.3% (active); in assay [2] (setting [7]), 77% (active); in assay [2] (setting [8]) it was 97% (active); in assay [2] (at 50.0 µM), 93.5% (active). Besides, the growth inhibition in assay [3] (setting [7]) was 72% (active); in assay [3] (setting [8]), 97% (active); in assay [3] (at 50.0 µM) it was 90.9% (active); in assay [4] (setting [7]) it was 66%; in assay [4] (setting [8]), 97% (active); in assay [4] (at 50.0 µM) it was 91.7% (active). Besides, the growth inhibition in assay [5] (setting [7]) was 90% (active); in assay [5] (setting [8]) it was 96% (active); in assay [5] (at 50.0 µM), 90.7% (active); in assay [6] (setting [7]), 82% (active); in assay [6] (setting [8]), 96% (active); in assay [6] (at 50.0 µM), 90.2% (active).

For `Nc1ccccc1SCc1csc(-c2ccc(Cl)cc2)n1`, the growth inhibition was -4% in assay [1] (setting [7]); 98% (active) in assay [1] (setting [8]); 97.9% (active) in assay [1] (at 50.0 µM); -3% in assay [2] (setting [7]); 98% (active) in assay [2] (setting [8]); 97.3% (active) in assay [2] (at 50.0 µM). Also, the growth inhibition is 2% in assay [3] (setting [7]); 98% (active) in assay [3] (setting [8]); 98.5% (active) in assay [3] (at 50.0 µM); -10% in assay [4] (setting [7]); 97% (active) in assay [4] (setting [8]); 97.2% (active) in assay [4] (at 50.0 µM). In addition, the growth inhibition in assay [5] (setting [7]) was 2%; in assay [5] (setting [8]) it was 98% (active); in assay [5] (at 50.0 µM) it was 97.1% (active); in assay [6] (setting [7]), 2%; in assay [6] (setting [8]) it was 98% (active); in assay [6] (at 50.0 µM), 97.6% (active).

Source of the values: PubChem BioAssay (NCI).
